Experimental data as given in PubChem BioAssay AID488984 (The Scripps Research Institute Molecular Screening Center, 2010).
Active and inactive are the calls of the source. Rule as the data show it: active = inhibition above about 55%; inactive = the rest.

Tested on: SARS coronavirus 3C-like protease (3CLpro, nsp5)
Test: blockers of SARS 3CLpro activity – biochemical, fluorescence, set 2, late-stage follow-up (AID 488984)
Conditions: recombinant 3CLpro, fluorogenic peptide cleavage; at 100 µM; active compounds read high

SMILES	inhibition
CC(C)(C)NC(=O)C(c1cccnc1)N(C(=O)c1cccc2c1CCCC2)c1ccc(C(C)(C)C)cc1 (configuration not stated)	12.7% (inactive)
CC(C)(C)NC(=O)C(c1cccnc1)N(C(=O)Cc1cccc2ccccc12)c1ccc(C(C)(C)C)cc1 (configuration not stated)	19.6% (inactive)
CC(C)(C)NC(=O)C(c1cccnc1)N(C(=O)Cc1c[nH]c2ccccc12)c1ccc(C(C)(C)C)cc1 (configuration not stated)	30.6% (inactive)
CC(C)(C)NC(=O)C(c1ccsc1)N(C(=O)c1ccc(C(F)(F)F)nc1)c1ccc(F)cc1 (configuration not stated)	9.21% (inactive)
Cc1nccn1CC(=O)N(c1ccc(NC(=O)C(C)C)cc1)C(C(=O)NC(C)(C)C)c1ccsc1 (configuration not stated)	7.94% (inactive)
CC(C)(C)NC(=O)C(c1cccnc1)N(C(=O)c1ccc(C#N)cc1)C1CC1 (configuration not stated)	-4.03% (inactive)
CC(C)(C)NC(=O)C(c1cccnc1)N(C(=O)Cc1cccnc1)c1ccc(C(C)(C)C)cc1 (configuration not stated)	20.2% (inactive)
CC(C)(C)NC(=O)C(c1ccsc1)N(C(=O)Cc1c[nH]c2ccccc12)c1ccc(F)cc1 (configuration not stated)	17.7% (inactive)
CC(C)c1ccc(N(C(=O)c2ccc(C(F)(F)F)nc2)C(C(=O)NC(C)(C)C)c2ccsc2)cc1 (configuration not stated)	8.21% (inactive)
CC(C)(C)NC(=O)C(c1ccsc1)N(C(=O)c1cccc2c1CCCC2)c1ccc(OCF)cc1 (configuration not stated)	12.6% (inactive)
CC(C)c1ccc(N(C(=O)c2ccc(C(F)(F)F)nc2)C(C(=O)NC(C)(C)C)c2cccnc2)cc1 (configuration not stated)	-15.3% (inactive)
CC(C)(C)NC(=O)C(c1cccnc1)N(C(=O)c1cccc2c1CCCC2)c1ccc(F)cc1 (configuration not stated)	12% (inactive)
